Source: PubChem
aSyn 5UTR act = Activators via SNCA 5'UTR binding, MLPCN; activity score, % (tested at 7.5 µM), hits read low; alpha-synuclein 5'UTR reporter, activators screen; 300,000 compounds, 7.1% hits; in the data active = activity score below about -60%
Large screens that a line does not name were inactive. These entries were drawn from the full list.

O=C(Nc1ccc(-c2cn3ccccc3n2)cc1)c1cccs1	aSyn 5UTR act -128.7
Cc1cc(/C=C(\C#N)C(=O)NCc2ccco2)c(C)n1-c1cccnc1	aSyn 5UTR act -100
COc1ccc(C(=O)/C(C#N)=N/Nc2ccc([N+](=O)[O-])cc2)cc1	none
Cc1cc2[nH]c3c(c[n+](C)c4ccccc34)c2cc1C	none
CNC(=O)c1cc2c(ccc3ccccc32)o1	aSyn 5UTR act -60
Cc1[nH]n(-c2ccccc2)c(=O)c1N=Nc1ccc2c(c1)OCO2	aSyn 5UTR act -214.5
O=C(c1cc2cc3ccc(Cl)cc3nc2o1)N1CCCCCC1	aSyn 5UTR act -95
CC(=O)Nc1ccc(NC(=O)Nc2cccc(Cl)c2)cc1	aSyn 5UTR act -79.2
COc1cc2c(cc1OC)C(c1ccccc1)N(C(=O)CCl)CC2 (stereo unspecified)	aSyn 5UTR act -86
CSc1nc2sc3c(c2c(=O)[nH]1)CCC(C)C3 (stereo unspecified)	aSyn 5UTR act -151
Cc1ccc(OCC(=O)N/N=C\c2cn(Cc3ccccc3)c3ccccc23)cc1C	none
CCOc1cccc(Nc2ccc([N+](=O)[O-])cn2)c1	aSyn 5UTR act -102
Cc1cc(C(=O)Nc2ccc([N+](=O)[O-])cn2)cs1	aSyn 5UTR act -137
CCOC(=O)c1sc(NC(=O)c2ccc(CC)s2)nc1C	aSyn 5UTR act -133.4
Cc1cc(O)cc2c1C(=O)/C(=C/c1ccco1)O2	aSyn 5UTR act -116
O=C(Nc1ccc(Cl)cc1Cl)c1ccc2c(=O)n3c(nc2c1)CCC3	aSyn 5UTR act -159
Cc1ccc(C(=O)Nc2ccc(N3CCN(C)CC3)nc2)cc1	aSyn 5UTR act -63.4
Cc1nc(-c2ccccc2)nc2[nH]ccc(=O)c12	aSyn 5UTR act -101
Cc1cc(OCc2cc(C(=O)N(C)Cc3ccccn3)no2)cc(C)c1Cl	aSyn 5UTR act -76.9
C/C(=N\NC(=O)c1ccn[nH]1)c1cn(C)nc1C	aSyn 5UTR act -98
Cc1cccc2c1OCC/C2=N\NC(=O)COc1ccccc1	aSyn 5UTR act -86
COc1ccc2cc[nH]c2c1	none
c1ccc(-c2n[nH]c(-c3ccccn3)n2)nc1	aSyn 5UTR act -63
O=C(N/N=C/c1ccc([N+](=O)[O-])o1)c1cc(-c2ccc(-c3ccccc3)cc2)nc2ccccc12	none
Cc1ccc(C(=O)Nc2cc3c(cc2Cl)OCCCO3)cc1	aSyn 5UTR act -144.9
Cn1c(NCc2ccccc2O)nc2ccccc21	aSyn 5UTR act -271.9
COC(=O)N/N=C/c1ccc(-c2cc(Cl)cc(Cl)c2)o1	none
CCCCn1nnc(N(C(=O)c2cccs2)C(=O)c2cccs2)n1	aSyn 5UTR act -88.7
C=CCOC(=O)C1=C(C)NC(SCC)=C(C#N)C1c1ccc(Cl)cc1 (stereo unspecified)	none
Cc1cccc(S(=O)(=O)Nc2ccc(-c3nc4ccc(C)cc4s3)cc2)c1	aSyn 5UTR act -171.8
Cc1ccsc1/C=N\NC(=O)c1n[nH]c2c1CCC2	none
Cc1cc2ncc(-c3ccc(Cl)cc3)cn2n1	aSyn 5UTR act -83.8
CCOC(=O)c1c(C)[nH]c(C(=O)CSc2ccc(Cl)cc2)c1C	aSyn 5UTR act -129.5
O=C(Nc1ccc2nc(-c3ccccc3)[nH]c2c1)c1ccco1	aSyn 5UTR act -205
CCC(=O)c1ccc(OCc2ccc(C#N)cc2)cc1	aSyn 5UTR act -112
CN(C)CCC(=O)C(Cc1ccccc1)c1ccccc1 (stereo unspecified)	none
CC(=O)c1ccc(NC(=O)Cc2ccsc2)cc1	aSyn 5UTR act -79
O=c1oc2cc(O)ccc2cc1-c1ccccc1	aSyn 5UTR act -147
O=C(CSCc1ccco1)N1CCc2ccccc21	aSyn 5UTR act -82.8
COc1ccc(/C=C2\CC/C(=C\c3ccc(OC)c(OC)c3)C2=O)cc1OC	aSyn 5UTR act -74
O=C(NCc1ccccc1)C(=O)NCC1COc2ccccc2O1 (stereo unspecified)	aSyn 5UTR act -145
O/C(=C\c1nc2ccccc2[nH]1)c1cccs1	aSyn 5UTR act -200
O=C(CC(Nc1ccccc1)c1ccc(F)cc1)c1ccccc1 (stereo unspecified)	aSyn 5UTR act -75.3
Clc1ccc(Nc2ncnc3c2cnn3-c2ccccc2)cc1	aSyn 5UTR act -119
CN(C(=O)/C=C/c1ccc([N+](=O)[O-])s1)c1ccccc1	aSyn 5UTR act -81.7
Cc1ccc(/C=N/N2CCOCC2)s1	aSyn 5UTR act -101.4
O=[N+]([O-])c1cc2c(c(CSc3ncccn3)c1)OCOC2	aSyn 5UTR act -63
Cc1cc(C(=O)COC(=O)c2ccc(O)cc2)c(C)n1-c1ccccc1F	aSyn 5UTR act -78
COc1ccc(C(=O)N2CCc3ccc(NC(=O)c4ccccn4)cc3C2)cc1F	aSyn 5UTR act -101.2
Cc1nc(C(=O)Nc2ccccc2)sc1C1(C)CC(c2cccnc2)=NO1 (stereo unspecified)	aSyn 5UTR act -111.1
CCCc1c(C(=O)N/N=C/C(C)=C/c2ccccc2)nnn1-c1nonc1N	aSyn 5UTR act -67.3
S=C(Nc1ccccc1)Nc1ccc(Cl)cc1Cl	aSyn 5UTR act -91
COC(=O)c1ccc(NN=Nc2ccc(C)cc2)cc1	aSyn 5UTR act -173
COc1ccccc1N1C(=O)S/C(=C\c2ccc(C)s2)C1=O	aSyn 5UTR act -135
Cc1cc(CNC(=O)Nc2ccc3c(c2)OCO3)nn1C	aSyn 5UTR act -80
COc1cc(/C=N\NC(=O)c2ccc(C)nc2)ccc1OC(=O)c1ccc2c(c1)OCO2	aSyn 5UTR act -67.2
Cn1cccc1CNC(=O)Nc1ccc(Cl)cc1	aSyn 5UTR act -115
COc1cccc(-c2nnc(NC(=O)c3ccco3)s2)c1	aSyn 5UTR act -97
COc1cc(NC(=O)c2ccccc2)cc(OC)c1	aSyn 5UTR act -131
Cc1cccc(S(=O)(=O)N/N=c2\sc3ccccc3n2C)c1	aSyn 5UTR act -175
Brc1ccc(-c2csc(/N=C/N3CCOCC3)n2)cc1	aSyn 5UTR act -90
COc1ccc(-c2nnc(-c3ccc(C)cc3)o2)cc1	aSyn 5UTR act -103
Clc1ccc(Cn2nc(-c3ccccc3)nc2-c2ccccc2)cc1	aSyn 5UTR act -114.2
CCCCC(=O)/C=C/n1c(=S)oc2ccccc21	aSyn 5UTR act -151
O=C(Nc1ccc2c(c1)OCCO2)c1ccc(Cl)c(S(=O)(=O)N2CCOCC2)c1	aSyn 5UTR act -67
COc1ccc(/C=C/C(=O)c2c(O)cc(C)oc2=O)c(OC)c1	aSyn 5UTR act -230
CCC(=O)C1CCCN(C(=O)CCc2nnc(-c3ccc(C(C)=O)s3)o2)C1 (stereo unspecified)	aSyn 5UTR act -88
Cc1nc(S(=O)(=O)N2CCOCC2)c(C#N)c(C)c1Cl	aSyn 5UTR act -100
COc1ccccc1NC(=O)c1c[nH]c2ccccc12	aSyn 5UTR act -78
COc1cc(/C=N/N2CCOCC2)ccc1OCc1ccc(Cl)cc1	aSyn 5UTR act -66.4
CC1CCN(C(=O)c2cc(-c3ccccc3O)on2)CC1	aSyn 5UTR act -82.0
Cc1cc2nc(N)sc2cc1C	aSyn 5UTR act -64
CC(CCc1ccccc1)NC(=O)C(=O)Nc1ccccc1 (stereo unspecified)	aSyn 5UTR act -149
CSc1cccc(NC(=S)Nc2ccc(F)cc2)c1	aSyn 5UTR act -196.4
Cc1ccc(NC(CC(=O)c2ccccc2)C(=O)O)cc1Cl (stereo unspecified)	aSyn 5UTR act -125.2
O=C(Nc1cccnc1)c1ccc(CN2CCc3ccccc3C2)cc1	aSyn 5UTR act -68
CC(C)(C)c1ccc(CSc2nc(N)cc(=O)[nH]2)cc1	aSyn 5UTR act -79.3
O=C(NC(NC(=S)N1CCOCC1)C(Cl)(Cl)Cl)c1ccc(Cl)cc1 (stereo unspecified)	none
CCOc1ccc(OCc2cccc(C(=O)N3CCCCCC3)c2)cc1	none
Nc1c(C(=O)c2ccc(Br)cc2)oc2ccccc12	aSyn 5UTR act -173.7
CC(=O)Nc1ccc(-c2csc(NC(=O)c3ccc(C)o3)n2)cc1	aSyn 5UTR act -83
